VDR inhibitor: inhibitors of human vitamin D receptor; AID 504847; P11473; Potency, µM, for the others: max response, negative = inhibition, most hits filed as inhibitors; VDR-SRC2-3 peptide fluorescence polarization, 2 h; actives 0.93% (n = 400,000); further: on the % scale 0 is the no-effect control and ±100 the full control effect
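Measured by FP: displacement of SRC2-3 coactivator peptide from VDR by library compounds, following a two-hour ambient incubation.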
USP1 inh: USP1/UAF1 (human) deubiquitinase inhibition. recombinant USP1/UAF1, Ub-Rhodamine cleavage fluorescence. Potency, µM (series often up to 57.1 µM), for inactives: at the highest dose activity change, negative = inhibition, usual class: inhibitors. actives 0.23% (n = 390,000); further: on the % scale 0 is the no-effect control and ±100 the full control effect; nearly all actives have a fitted effect of over 60% in size
Target sequence (O94782 whole entry, looked up): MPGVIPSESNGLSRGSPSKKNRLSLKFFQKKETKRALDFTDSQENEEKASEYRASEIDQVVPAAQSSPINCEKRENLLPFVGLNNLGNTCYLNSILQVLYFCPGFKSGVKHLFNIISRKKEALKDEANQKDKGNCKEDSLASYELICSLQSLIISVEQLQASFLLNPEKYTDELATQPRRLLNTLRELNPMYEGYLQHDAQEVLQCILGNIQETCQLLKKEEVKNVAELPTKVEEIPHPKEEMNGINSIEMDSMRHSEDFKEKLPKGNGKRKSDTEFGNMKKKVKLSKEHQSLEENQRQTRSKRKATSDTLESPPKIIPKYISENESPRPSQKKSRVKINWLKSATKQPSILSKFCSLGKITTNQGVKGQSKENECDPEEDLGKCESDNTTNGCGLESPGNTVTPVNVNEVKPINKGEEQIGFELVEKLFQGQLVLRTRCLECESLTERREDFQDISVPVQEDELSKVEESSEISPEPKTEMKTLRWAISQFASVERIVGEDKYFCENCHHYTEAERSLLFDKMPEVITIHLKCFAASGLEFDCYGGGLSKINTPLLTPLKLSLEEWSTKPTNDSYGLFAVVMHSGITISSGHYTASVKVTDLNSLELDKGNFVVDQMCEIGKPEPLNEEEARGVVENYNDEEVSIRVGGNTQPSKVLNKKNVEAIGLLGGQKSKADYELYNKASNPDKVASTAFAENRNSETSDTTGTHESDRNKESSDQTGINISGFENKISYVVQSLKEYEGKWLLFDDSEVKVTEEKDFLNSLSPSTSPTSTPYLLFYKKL
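USP1/UAF1 complex (1 nM) preincubated 15 min at room temperature with compound, then Ub-Rho substrate (150 nM final) added. Kinetic fluorescence at 480/540 nm over 6 reads at 60 s intervals; 50 mM HEPES pH 7.8, 0.5 mM EDTA, 0.1 mg/ml BSA, 1 mM TCEP, 0.01% Tween-20.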
TSG101-PTAP inh: blocks PTAP/TSG101 interaction to inhibit HIV-1 budding. Q99816. Fluorescence polarization, FITC-PTAP peptide / Tsg101 binding. Potency, µM (series often up to 115 µM), without a hit: top-dose activity change, negative = inhibition, most hits filed as inhibitors. 340,000 tested, under 10 active. AID 493005; active means well fitted inhibition curve with a large enough effect in the main read-out, with a control signal flat, not every such curve was filed as active; inconclusive means small, poorly fitted or top-dose-only effect, or effect the other way, or a change in a side signal; inactive means no such curve, though single readings can be large or run the other way; further: % of control where 0% means no effect
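Fluorescence polarization binding of Tsg101 binding domain (10 uM final) to FITC-labeled PTAP peptide (50 nM final) in HEPES pH 7.5 buffer with NaCl, Tween 20, EDTA, TCEP. Compounds added before peptide; binding 20 min at RT.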
PLK1 PBD block: blocks phosphopeptide binding to human PLK1 polo-box domain | actives 2.8% (n = 360,000) | Plk1 PBD binding of FITC phosphopeptide, fluorescence polarization | Potency, µM, for the others: max response, negative = inhibition, usual class: inhibitors | P53350; further: series mostly up to about 57 µM; on the % scale 0 is the no-effect control and ±100 the full control effect; nearly all actives have a fitted effect of over 65% in size
GCN5L2 inh: inhibitors of human GCN5L2 histone acetyltransferase; Q92830; GCN5L2 HAT assay, ThioGlo1 CoA-SH fluorescence; Potency, µM (series often up to 58.9 µM), for inactives: at the top dose activity change, negative = inhibition, usual class: inhibitors; actives 0.21% (n = 390,000); AID 504327; further: on the % scale 0 is the no-effect control and ±100 the full control effect
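Fluorescence readout, Ex340nm/Em540nm: ThioGlo1 (50uM final) reacts with free CoA thiol released as 20nM GCN5L2 acetylates H3(1-25) peptide (75uM) using acetyl-CoA (70uM). Compound and enzyme sat 15 min beforehand; 20 min room-temperature reaction.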
Starred values were filed as active, the others as inactive; ? = inconclusive; nt = not tested or not shown. In the library only some 3% were active in any assay of this set; here they are far more common. Unless noted, the call rests on the fitted dose curve; in most records, active means well fitted curve in the direction sought with a large enough effect; inconclusive means small, poorly fitted or top-dose-only effect, or another doubt; inactive means no such curve, though single readings can be large; an effect the other way counts as inactive or inconclusive. Potency means the concentration at half of the fitted maximal effect.

SMILES | VDR inhibitor | USP1 inh | TSG101-PTAP inh | PLK1 PBD block | GCN5L2 inh
CN(Cc1ccccc1)C(=O)COC(=O)c1cncc(Br)c1 | -2% | -13% | 0% | -5% | -2%
CC(=O)c1ccc(OC(=O)CCc2nc3ccccc3s2)cc1 | 40µM* | -16% | -2% | ? | 11%
Cc1cc(N=Cc2c(O)n(-c3ccc(C)c(C)c3)c(=O)c3ccccc23)no1 | nt | nt | nt | nt | -6%
O=C1/C(=C/c2ccncc2)SC(=S)N1Nc1ccccc1 | 50µM* | ? | -6% | 5.3µM* | -16%
CCOC(=O)C1=C(COC(=O)CCOc2ccccc2C)NC(=O)NC1C (stereo unspecified) | 2% | -6% | 0% | -9% | -3%
O=C(c1cc(COc2c(F)cccc2F)on1)N1CCCCCC1 | -5% | -2% | 0% | -14% | -3%
CC(C)Cc1nn2c(=O)cc(COC(=O)c3cccc(NC(=O)CCc4ccccc4)c3)nc2s1 | 12% | -11% | nt | nt | 6%
CCSc1ccccc1C(=O)n1nnc2ccccc21 | 50µM* | -8% | 0% | 5.6µM* | nt
COc1ccc(CNC(=O)CCCSc2ccccc2)cc1 | 2% | -16% | -1% | 1% | 2%
Cc1ccc2nc(-c3ccccc3)cc(C(=O)N(C)CC(=O)Nc3ccccc3Br)c2c1 | -22% | -15% | -4% | -2% | -22%
CNC(=O)c1cccc(NC(=O)c2ccccc2OCc2ccccc2)c1 | -4% | -9% | 0% | -7% | -17%
CC(c1ccccc1)N1C(=O)c2ccc(C(=O)Nc3ccccc3C(=O)O)cc2C1=O (stereo unspecified) | -20% | -25% | -6% | 24µM* | ?
COCCC(=O)N1CCC(Oc2ccc(C(=O)N(C)C(C)c3ccon3)cc2)CC1 (stereo unspecified) | -25% | -15% | -2% | 27µM* | ?
Cc1c(CCC(=O)O)c(=O)oc2c(C)c3occ(-c4ccc(Br)cc4)c3cc12 | -1% | -18% | -8% | 27µM* | 12%
Cc1ccccc1-c1ccc2ncnc(N3CCN(C)CC3)c2c1 | -8% | nt | nt | nt | -12%
COc1ccc(-n2c(SCC(=O)Nc3nccs3)nnc2-c2ccccc2)cc1 | -11% | -22% | -15% | 27µM* | 1%
CCOc1ccccc1NC(=S)Nn1cnnc1 | 40µM* | -7% | -3% | 2.4µM* | ?
CC(C)Cn1c(-c2ccc(Br)cc2)c[nH]c1=S | ? | -20% | -1% | 17µM* | -4%
CC(CN1CCCCC1)OC(=O)COc1ccc(Cl)cc1 (stereo unspecified) | ? | -3% | 0% | 24µM* | -1%
COC(=O)/C=C1\S/C(=N/N=C/c2ccccc2)NC1=O | 0% | -15% | 0% | -16% | -12%
Cc1ccc(S(=O)(=O)N2[C@@H](c3ccccc3F)C(C(=O)O)=CC[C@H]2c2ccc(C(C)C)cc2)cc1 | -20% | -27% | -4% | ? | ?
COc1ccc(CNC(=O)CCn2c(=O)c3cccn3c3ccc(F)cc32)cc1 | ? | -22% | -4% | 27µM* | 3%
CN(C)c1ccc(/C=C2\SC(=O)N(CC(O)Cn3c4ccccc4c4ccccc43)C2=O)cc1 (stereo unspecified) | -10% | 13µM* | ? | ? | -3%
Cc1cccc(Oc2nc3ccccn3c(=O)c2/C=C(\C#N)C(=O)NC2CCS(=O)(=O)C2)c1 (stereo unspecified) | ? | -5% | -2% | -1% | -1%
CCN(Cc1ccncc1)Cc1c(O)ccc2ccccc12 | -26% | -10% | -4% | 2.7µM* | -6%
SMILES | VDR inhibitor | USP1 inh | TSG101-PTAP inh | PLK1 PBD block | GCN5L2 inh
COc1ccc(Oc2ncc3nc(-c4cccc(C#N)c4)c(=O)n(C)c3n2)cc1 | -16% | nt | nt | nt | -9%
COc1cccc(CNc2nc3c(-c4cccc(C)c4)nnn3c3ccccc23)c1 | -17% | ? | nt | nt | -2%
c1coc(-c2nnc3sc(Cc4cccs4)nn23)c1 | 0% | 3% | -6% | 27µM* | -26%
S=C=Nc1ccc(N=C=S)cc1 | 1% | nt | nt | nt | -4%
Cc1ccc(C(=O)Nc2nc(-c3ccccn3)cs2)cc1S(=O)(=O)N1CCOCC1 | 79µM* | ? | -1% | 7.5µM* | -9%
Cc1ccc(Cn2cc(CN3CC(N4CCN(CCO)CC4)CS3(=O)=O)nn2)cc1 (stereo unspecified) | nt | nt | nt | -16% | nt
CCS(=O)(=O)C1=NSC2=NC(=O)/C(=C\c3ccc(OS(=O)(=O)c4ccccc4)c(OC)c3)C(=N)N21 | 50µM* | -28% | -2% | 27µM* | -29%
NC(=O)c1c(NC(=O)CCCC(=O)O)sc2c1CCCCCC2 | ? | -4% | -1% | 27µM* | -3%
CCCNCC1C(Oc2ccc(Cl)cc2)C(=O)N1c1ccccc1C (stereo unspecified) | -1% | -11% | -3% | -3% | 0%
O=S(=O)(Nc1ccc(C(F)(F)F)cc1)c1ccc2c(c1)OCCO2 | 5% | -23% | nt | nt | -5%
CCOC(=O)c1c(NC(=O)CC)sc(C(C)=O)c1C | -24% | 0% | 0% | 11µM* | -4%
CC(C)CC(=O)N1CCN(c2ccc([N+](=O)[O-])cc2Cl)CC1 | -24% | -11% | -5% | 27µM* | -4%
CCc1ccc(NC2CC(=O)N(CCc3ccc(OC)c(OC)c3)C2=O)cc1 (stereo unspecified) | ? | -9% | 2% | 27µM* | -1%
O=C1NC[C@@H](CCCCN2CCN(CCc3ccccc3)C(=O)C2=O)N(CCC2CCCCC2)C1=O | nt | nt | nt | 2% | nt
O=c1c(N2CCN(c3ccc(F)cc3)CC2)csc2ccc(F)cc12 | 10% | -30% | nt | nt | -3%
COc1cc(Br)c(C(=O)c2nccc3cc(OC)c(OC)cc23)cc1OC | -18% | 10µM* | -2% | 6µM* | -22%
Cc1sc2nc(SCC(=O)Nc3cccc(S(N)(=O)=O)c3)[nH]c(=O)c2c1C | -25% | -18% | -1% | 24µM* | -9%
O=C(c1cccc(F)c1)N1CCC[C@@]2(CCN(c3ccccc3)C2)C1 | 45µM* | nt | nt | nt | -19%
CC1(C)CC(=O)C2=C(C1)Nc1ccccc1S2 | 6% | ? | -8% | -26% | -1%
Cn1c(=O)c2nc(SCC(=O)Nc3cc(Cl)cc(Cl)c3)n(C)c2n(C)c1=O | 0% | -6% | nt | nt | 1%
Cc1cc(OC(C)C(=O)NCCCN2CCOCC2)c2c(C)c(C)c(=O)oc2c1 (stereo unspecified) | -1% | -10% | -6% | -10% | -4%
CCCNC(=O)C1(C)CCN(C(=O)c2ccccc2OC)C1 (stereo unspecified) | nt | nt | nt | -8% | nt
COc1cccc(C(C)(O)c2nc(-c3cnc4ccccc4c3)cs2)c1 (stereo unspecified) | nt | nt | nt | 2% | nt
COc1cccc(/C=C2/NC(=O)N(CC(=O)Nc3ccc(C)cc3)C2=O)c1OCc1cccc(C(=O)O)c1 | -8% | 25µM* | -6% | ? | -26%
